The text below walks through data of PubChem BioAssay AID1259376 (The Scripps Research Institute Molecular Screening Center, 2018).

Among all 4,700 compounds or so, about 360 (7.7%) were called active. Not all results are given here. A number with no mark means an inactive call.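 The calls were made as follows: active = inhibition above a cutoff derived from the DMSO control wells (cut at about 30% in these data); inactive = the rest.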

This test can be described thus: bead signal artefacts at single dose – biochemical, AlphaScreen, triplicate, counter-screen for MITF inhibitor project (AID 1259376). The settings on record: LysRS AlphaScreen counterscreen, signal interference, at 2.6 µM, stronger effect = higher value. In general terms: In Alpha technology, singlet oxygen from a donor bead excites a nearby acceptor bead.
The term inhibition denotes the drop in the measured response relative to a control, in per cent. `Cc1n[nH]c(=O)nc1N/N=C/c1cccs1`: the inhibition is 100% (active).
In the case of `N#Cc1ccc(OCC(=O)Nc2nc(-c3ccccn3)cs2)cc1` it was 100% (active); in that of `COc1cc(CN2CCN(Cc3cccnc3)CC2)cc(OC)c1OC`, 18.8%; in that of `Cc1cccc(NC(=O)CNCCN2CCCCC2)c1C`, 12.4%.
As for `COc1ccc(COCC(O)CNCC(C)(C)CN(C)C)cc1OC` (stereo not given), the inhibition was 3.11%.
Turning to `COc1cccc(OC)c1C(=O)N1CCN(Cc2ccccc2F)CC1`, the inhibition was 20.4%.
The figure for `NS(=O)(=O)c1cccc(NC(=O)COc2ncnc3sc(-c4ccccc4)cc23)c1` is 20.8%.
In the case of `O=C(CN1CCN(CC(=O)c2ccco2)CC1)Nc1ccc(Cl)c(Cl)c1`, the inhibition was 10.6%.
In the case of `Cn1c(=O)oc2cc(S(=O)(=O)N3CCC(C(=O)NC(C)(C)C)CC3)ccc21` it was 0.26%; in that of `CCN1CCN(CCCCOc2ccccc2F)CC1`, 6.82%.
The figure for `c1cc2c(cc1CN1CCN(C3CCCCC3)CC1)OCO2` is 2.75%; for `COc1ccc2c(c1)CC(C(=O)Nc1ccc(-c3cn[nH]c3)cc1OCc1ccccc1)CO2` (stereo not given) it is 22.5%.
For the compound `COc1cc(CN2CCN(C(=O)C(c3ccccc3)c3ccccc3)CC2)cc(OC)c1OC`, the inhibition is 9.83%.
Turning to `CC1CCC2C(=O)N(c3ccc(I)cc3)C(=O)C2C1` (stereo not given), the inhibition is 0.06%.
The figure for `c1ccc(Oc2cccc(OCCCCn3cncn3)c2)cc1` is 0.8%.
The figure for `CN1CCN(CCOCCOc2ccccc2Cl)CC1` is 11.5%.
With `CC[C@@H]1NC(=O)[C@H]2CN(C(=O)NCc3ccccc3)CCN2C1=O`, the inhibition was 2.23%.
In the case of `CC(c1ccccn1)N(CCN(C)C)C(=S)Nc1ccccc1F` (stereo not given) it was 100% (active); in that of `CC1CCCCC1NC(=O)CSc1nnc(-c2ccncc2)n1CCCN(C)C` (stereo not given), 14.7%.
In the case of `CSc1ccc(CN2CCN(Cc3cccc(Oc4ccccc4)c3)CC2)cc1` it was 6.5%.
The figure for `CCOc1cc(CN2CCN(Cc3ccccn3)CC2)ccc1OC` is 17.5%; for `c1ccc(-n2cc(CN3CCOCC3)c(-c3ccc4c(c3)OCCO4)n2)cc1` it is 10%; for `O=c1c2ccccc2ncn1CCCCOc1ccccc1F` it is 7.91%.
As to `COc1ccc(CNCC2CN(CC(C)C)CCO2)cc1` (stereo not given), the inhibition was 10.1%.
In the case of `COc1ccc(CN2CCN(Cc3ccccc3C(F)(F)F)CC2)cc1OC` it was 17.4%; in that of `Fc1cccc(Cl)c1Cn1nnc(-c2ccncc2)n1`, 12.8%.
In the case of `COc1ccc(OCCn2ccnc2C)cc1`, the inhibition is -3.46%.
For the compound `CC(C)c1ccc(C2/C(=C(/O)c3ccccc3)C(=O)C(=O)N2CCN(C)C)cc1` (stereo not given), the inhibition is 15.2%.
The figure for `CCc1ccc(OCCCCn2ccnc2)cc1` is 0.71%; for `O=[N+]([O-])c1ccccc1CN1CCN(Cc2cccnc2)CC1` it is 12.2%; for `CCCS(=O)(=O)N1CCN(Cc2ccc(OC)c(OCc3ccccc3)c2)CC1` it is 9.8%.
On to `COc1ccc(-c2nc(Nc3cc(OC)c(OC)c(OC)c3)c3[nH]cnc3n2)cc1`, for which the inhibition was 16.5%.
In the case of `COc1ccc(CN2CCC(C(=O)N3CCN(Cc4ccccc4)CC3)CC2)cc1` it was 8.38%.
`COc1cc(N2CCOCC2)ccc1Nc1cc(Nc2ccccc2-n2cccn2)c(C(F)(F)F)cn1`: the inhibition is 8.51%.
In the case of `CCc1ccc(NC(=O)CS(=O)CC(=O)NCCCc2ccccc2)cc1` (stereo not given), the inhibition was -4.98%.
Regarding `COc1cc(CN2CCN(Cc3cc(OC)c(OC)cc3OC)CC2)cc(OC)c1`, the inhibition was -0.77%.
The figure for `c1ccc(CCCCNc2nccc(Nc3ccncn3)n2)cc1` is 9.16%.
For the compound `CCN(CC)C(=O)C1CCCN(Cc2cccc(Cl)c2)C1` (stereo not given), the inhibition was 14.2%.
The figure for `CN1CCC(N2CCN(c3ccccc3Cl)CC2)CC1` is 14.1%; for `O=C(NN1C(=O)c2ccccc2C1=O)c1cccc(F)c1` it is -4.68%; for `O=C(CNCc1cccnc1)Nc1ccc(C(=O)N2CCCCC2)cc1` it is 8.3%.
The figure for `c1cncc(CCNc2ccc3ncc(-c4cc5ccccc5o4)n3n2)c1` is 6.63%; for `CCCn1c(C)cc(-c2csc(NC(=O)Cc3ccsc3)n2)c1C` it is 12%.
The figure for `O=C(Cc1cccs1)N/N=C\C=C\c1ccco1` is -6.28%.
With `CCN(C(=O)Cc1nc(N)n[nH]1)C1(C(=O)Nc2ccccc2)CCCCC1`, the inhibition is 100% (active).
The figure for `CC(C)(C)NCCOCCOc1ccc(Cl)c(Cl)c1` is 9.65%; for `Clc1cccc(CN2CCN(C3CCCC3)CC2)c1` it is 9.81%.
In the case of `CCN1CCN(CCOc2ccc(-c3ccccc3)cc2)CC1` it was 9.15%; in that of `COc1ccccc1CN1CC(C)OC(C)C1` (stereo not given), 3.15%.
Turning to `COc1ccc(CN2CCN(Cc3cccc(Br)c3)CC2)c(OC)c1`, the inhibition was 22.2%.
The figure for `Cc1ccc(CN2CCN(Cc3ccncc3)CC2)cc1` is 16.6%.
Consider `CCN1CCN(CCOCCOc2ccccc2OCc2ccccc2)CC1`, for which the inhibition is 9.59%.
For the compound `Cc1cccnc1NC(=O)CSc1nnc(COc2ccc(C(C)C)cc2)n1C`, the inhibition is 9.54%.
In the case of `Cc1ccc(C(C)C)c(OCC#CCN2CCNCC2)c1` it was 14.9%; in that of `CC(=O)c1cccc(N2C(=O)c3cccnc3C2=O)c1`, 27.9%.
In the case of `COc1cc(CN2CCN(Cc3ccc(OC)c(OC)c3)CC2)cc(OC)c1`, the inhibition is 1.7%.
The figure for `COc1cc(Nc2ncnc3c2nc(N2CCOCC2)n3C(C)C)cc(OC)c1OC` is 13.7%; for `COc1ccc(C(=O)NCCN2CCN(c3nc4c(C)c(C)ccc4s3)CC2)cc1` it is -2.39%; for `COc1ccc(CN2CCCC(C(=O)N3CCCCC3)C2)cc1` (stereo not given) it is -1.29%.
With `CC1CN(CCOc2ccccc2[N+](=O)[O-])CC(C)O1` (stereo not given), the inhibition was 13.4%.
The figure for `COc1cccc(CN2CCN(Cc3ccc(C(F)(F)F)cc3)CC2)c1OC` is -5.41%; for `CCN(CCN(C)C)Cc1c(Cl)cccc1Cl` it is -9.64%; for `O=C(c1ccc2c(c1)C(=O)N(Cc1cccnc1)C2=O)c1ccc2c(c1)C(=O)N(Cc1cccnc1)C2=O` it is 24.6%.
As for `COc1ccc(CN2CCN(Cc3cc(OC)ccc3OC)CC2)cc1`, the inhibition is -1.01%.
For `CCNc1nc(NCC)nc(C(=O)O)n1`, the inhibition was 77% (active).
On to `CCN(CC)CC(=O)Nc1c2c(nc3ccccc13)N(c1cccc(C)c1)CC2`, for which the inhibition is 1.32%.
Turning to `COc1ccc(C(CNCc2cc(=O)oc3cc4c(cc23)CCC4)N2CCOCC2)cc1` (stereo not given), the inhibition was 13%.
The figure for `COc1ccc(OC)c(CN2CCN(Cc3ccccc3OC)CC2)c1` is 18.2%.
The figure for `CCC(C)NCCOCCOc1cc(C)cc(C)c1C` (stereo not given) is -2.01%; for `COc1ccc(Cn2nnc(C(=O)Nc3cccc(Cl)c3)c2N)cc1` it is 14.3%; for `O=[N+]([O-])c1ccccc1CN1CCN(Cc2ccccc2C(F)(F)F)CC1` it is 9.98%.
The figure for `CCCCCOc1ccc(OC(=O)c2ccc(-c3ccc(CCC)cn3)cc2)cc1` is 9.51%; for `COc1cccc(CN2CCN(C(=O)c3ccccc3F)CC2)c1` it is -7%; for `CCC(C)c1ccccc1NC(=O)CN(C)CC(=O)Nc1ccccc1SC` (stereo not given) it is 3.28%.
As to `COc1ccc(NC(=O)CN2CCN(C)CC2)c(OC)c1`, the inhibition is 13.8%.
Take `CCN(CC)CCN1COc2c(cc(Cl)c3cccnc23)C1`: the inhibition was 100% (active).
In the case of `C=CCc1cc(C)ccc1OCCCn1ccnc1` it was 7.18%; in that of `CCOc1cccc(C2C(C(=O)OCCOc3ccccc3)=C(C)NC3=C2C(=O)CCC3)c1` (stereo not given), 14.4%; in that of `CN(C)CC(C)(C)CNCc1nnc(-c2ccccc2)o1`, -0.68%.
Turning to `COc1ccc(CN2CCN(Cc3ccccc3C)CC2)c(OC)c1OC`, the inhibition is -1.44%.
The figure for `COc1cccc(OC)c1C(=O)N1CCN(Cc2cccnc2)CC1` is 14.3%; for `COc1cccc(CN2CCN(CCCc3ccccc3)CC2CCO)c1` (stereo not given) it is -5.46%; for `COc1ccc(Br)cc1CN1CCN(CCOCCO)CC1` it is -5.73%.
In the case of `O=S(=O)(c1ccc(F)cc1)N1CCN(Cc2ccccc2C(F)(F)F)CC1` it was 12.8%; in that of `CC(=O)c1ccc(NC(=O)C(C)NCc2ccc(C)cc2)cc1` (stereo not given), 15.9%.
Take `OCCOCCN1CCN(Cc2ccc(Cl)cc2)CC1`: the inhibition is 3.33%.
As for `CCOc1ccc(OCCCCNCCO)cc1`, the inhibition was 15.9%.
The figure for `COc1cccc(-c2ncnn2-c2sc3c(c2C#N)CCCCC3)c1` is 17.1%.
In the case of `CN(CCC(=O)O)Cc1cccc(Cl)c1` it was -6.2%; in that of `CSc1nnc(SCc2nc3sc(C(=O)O)c(C)c3c(=O)[nH]2)s1`, 11.5%; in that of `Cc1cccc(OCCN2CCNCC2)c1C`, -1.28%.
For the compound `COc1cccc(CN2CCN(C/C=C/c3ccccc3)CC2)c1OC`, the inhibition is 5.04%.
Take `Cn1c(-c2ccc(F)cc2)cnc1NCc1cccnc1`: the inhibition was -4.79%.
Take `Cc1ccccc1NC(=O)NCCOc1cc(N2CCCC2)ncn1`: the inhibition is 13.1%.
As for `C=CCn1c(SCC(=O)Nc2nc3ccccc3s2)nc(O)cc1=O`, the inhibition is -1.43%.
For `CN1CCN(CCC(=O)N/N=C/c2ccsc2)CC1`, the inhibition is -5.86%.
As to `CC(C)(C)NCC(=O)Nc1c2c(nc3ccccc13)N(Cc1ccccc1)CC2`, the inhibition is 15.5%.
The figure for `Clc1ccc(CN2CCN(CC3CC=CCC3)CC2)cc1` (stereo not given) is 1.68%; for `C=CCNCCOCCOc1cc(C)ccc1C(C)(C)C` it is 15.9%; for `CCCS(=O)(=O)N1CCN(Cc2cccc(Cl)c2)CC1` it is 13.1%.
